Experimental findings from PubChem BioAssay (NCI) are described below.

Compounds without any hit were thinned out: in the full panel of roughly 83,000, 20% have a hit.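 Single-concentration screen, 48 h exposure, 96-well plates. Endpoint: percent growth. Below 10 = active.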 A number with no mark means an inactive call. Calls of active or inactive are those of the source.

Test systems include K-562 leukemia; MALME-3M melanoma; MDA-MB-231 breast; RXF 393 renal; SF-268 CNS; SF-295 CNS; SF-539 CNS; UACC-257 melanoma; M14 melanoma; HCT-15 colon; HT29 colon; SNB-75 CNS; SNB-19 CNS; U251 CNS; PC-3 prostate; SK-MEL-5 melanoma; UACC-62 melanoma; LOX IMVI melanoma; SK-MEL-28 melanoma; SK-MEL-2 melanoma.
Assay in all cases: NCI-60 one-dose screen, 48 h (100 = growth as untreated, 0 = no growth, -100 = all killed)
Details in all cases: 10 µM unless noted

In the case of `O=C(CSc1nc2sc3c(c2c(=O)n1-c1ccc(Cl)cc1)CCCC3)NNC(=O)Nc1cccc(C(F)(F)F)c1`, the growth in the assay with K-562 leukemia was 13.1%; with MALME-3M melanoma, 29.8%; in the assay with MDA-MB-231 breast, 59%; in the assay on RXF 393 renal, 81.7%; in the assay with SF-268 CNS it was 40.8%; in the assay with SF-295 CNS, 6.43% (active). The growth was 51.1% with SF-539 CNS; 35.3% with UACC-257 melanoma; 32.1% with M14 melanoma; 12.9% in the assay with HCT-15 colon; 26.2% with HT29 colon; 36.3% in the assay on SNB-75 CNS. The growth with SNB-19 CNS was 21.8%; in the assay with U251 CNS, 16.7%; in the assay on PC-3 prostate, 7.37% (active); in the assay with SK-MEL-5 melanoma, 35.4%; with UACC-62 melanoma, 17.3%; with LOX IMVI melanoma, -17% (active). In addition, the growth is 33.2% in the assay with SK-MEL-28 melanoma and -8.08% (active) with SK-MEL-2 melanoma.
Regarding `C#C[C@]1(O)CC[C@H]2[C@@H]3CC=C4c5sc(-c6ccc(F)cn6)nc5CC[C@]4(C)[C@H]3CC[C@@]21C`, the growth with K-562 leukemia was 6.31% (active); in the assay with MALME-3M melanoma it was 67.6%; with MDA-MB-231 breast, 17.1%; with RXF 393 renal, -50.7% (active); in the assay with SF-268 CNS, 23%; in the assay on SF-295 CNS it was -70.6% (active). Moreover, the growth in the assay with SF-539 CNS was -45.8% (active); in the assay with UACC-257 melanoma it was -31.8% (active); with M14 melanoma, 36.7%; in the assay with HCT-15 colon, 30.5%; in the assay on HT29 colon it was 38.3%; in the assay on SNB-75 CNS, -13.2% (active). Also, the growth in the assay on SNB-19 CNS is 31.5%; in the assay with U251 CNS it was 15.7%; with PC-3 prostate it was 24.2%; in the assay on SK-MEL-5 melanoma, 33.4%; with UACC-62 melanoma it was 0.399% (active); in the assay on LOX IMVI melanoma it was -63.9% (active). Besides, the growth in the assay on SK-MEL-28 melanoma is -28.5% (active); with SK-MEL-2 melanoma, -28.4% (active).
Take `CN(C)c1ccc(/C=c2\sc3nc4ccccc4n3c2=O)cc1`: the growth in the assay on K-562 leukemia was 96.8%; in the assay with MALME-3M melanoma, 101%; in the assay on MDA-MB-231 breast it was 91.2%; in the assay on RXF 393 renal, 117%; with SF-268 CNS it was 109%; in the assay with SF-295 CNS, 109%. In addition, the growth in the assay with SF-539 CNS is 96.5%; with UACC-257 melanoma it was 117%; in the assay on M14 melanoma, 102%; in the assay with HCT-15 colon, 107%; with HT29 colon, 107%; in the assay with SNB-75 CNS it was 105%. Moreover, the growth was 99.3% in the assay on SNB-19 CNS; 102% with U251 CNS; 106% in the assay with PC-3 prostate; 101% in the assay on SK-MEL-5 melanoma; 96.5% in the assay on UACC-62 melanoma; 118% in the assay with LOX IMVI melanoma. Besides, the values for the growth in the assay with SK-MEL-28 melanoma and in the assay on SK-MEL-2 melanoma were 103% and 118%, respectively.
On to `CC(C)NC(=O)c1cc(-c2ccc(NC(=O)Nc3ccc(N4CCOCC4)c(C(F)(F)F)c3)cc2)nc2cccnc12`, for which the growth with K-562 leukemia was 24.6%; with MALME-3M melanoma, 68.3%; with MDA-MB-231 breast it was 48.7%; with RXF 393 renal it was -9.17% (active); with SF-268 CNS, 77.5%; with SF-295 CNS, 1.17% (active). Besides, the growth in the assay with SF-539 CNS was 20.9%; with UACC-257 melanoma, 94.4%; in the assay on M14 melanoma, 73.2%; in the assay with HCT-15 colon, 68.1%; in the assay with HT29 colon, 60.8%; with SNB-75 CNS it was 82.6%. Also, the growth was 62.6% in the assay with SNB-19 CNS; 47% in the assay with U251 CNS; 44.5% with PC-3 prostate; 78.7% in the assay with SK-MEL-5 melanoma; 75.3% in the assay on UACC-62 melanoma; 47.9% with LOX IMVI melanoma. The growth in the assay with SK-MEL-28 melanoma is 59.2%; in the assay with SK-MEL-2 melanoma it was 75.5%.
With `CCOC(=O)c1csc(NC(=O)CSc2nc3sc4c(c3c(=O)n2-c2ccc(Cl)cc2)CCCC4)n1`, the growth in the assay on K-562 leukemia was 93.4%; in the assay on MALME-3M melanoma, 104%; in the assay on MDA-MB-231 breast it was 94.6%; with RXF 393 renal, 100%; in the assay with SF-268 CNS, 89%; in the assay with SF-295 CNS, 91.9%. Besides, the growth is 104% in the assay on SF-539 CNS; 100% in the assay on UACC-257 melanoma; 93.1% in the assay with M14 melanoma; 97.7% in the assay with HCT-15 colon; 122% in the assay on HT29 colon; 86.2% in the assay on SNB-75 CNS. For the same molecule, the growth in the assay with SNB-19 CNS is 96%; in the assay with U251 CNS, 98.4%; in the assay on PC-3 prostate, 92.4%; in the assay with SK-MEL-5 melanoma, 78%; in the assay with UACC-62 melanoma, 85%; in the assay on LOX IMVI melanoma it was 56.5%. Also, the growth with SK-MEL-28 melanoma and in the assay with SK-MEL-2 melanoma was 105% in each case.
Take `Cc1ccc(/C=C/c2nn3c(-c4ccco4)nnc3s2)cc1C`: the growth in the assay with K-562 leukemia is 97.7%; with MALME-3M melanoma, 104%; with MDA-MB-231 breast, 94.8%; with RXF 393 renal, 112%; in the assay on SF-268 CNS it was 108%; with SF-295 CNS, 97%. The growth with SF-539 CNS was 99%; in the assay with UACC-257 melanoma it was 99.2%; in the assay with M14 melanoma it was 108%; in the assay on HCT-15 colon it was 96%; in the assay with HT29 colon, 109%; in the assay on SNB-75 CNS, 96.5%. For the same molecule, the growth in the assay with SNB-19 CNS is 94.9%; with U251 CNS, 95.7%; with PC-3 prostate, 89.9%; in the assay with SK-MEL-5 melanoma, 103%; in the assay on UACC-62 melanoma, 94.8%; in the assay with LOX IMVI melanoma it was 89.3%. Further, the growth with SK-MEL-28 melanoma was 104%; with SK-MEL-2 melanoma, 128%.
As for `Clc1ccc2oc3c(NCCCn4ccnc4)c4ccccc4nc3c2c1`, the growth in the assay on K-562 leukemia was 4.86% (active); with MALME-3M melanoma it was 57.1%; in the assay on MDA-MB-231 breast, 27.1%; with RXF 393 renal, 23.9%; in the assay with SF-268 CNS it was 38.3%; with SF-295 CNS, 30.2%. Besides, the growth is 24.3% in the assay on SF-539 CNS; 78.3% with UACC-257 melanoma; 49.7% in the assay with M14 melanoma; 13% with HCT-15 colon; -35.2% (active) with HT29 colon; 42.1% in the assay with SNB-75 CNS. The growth with SNB-19 CNS was 51%; in the assay with U251 CNS, 11.6%; with PC-3 prostate, 55.4%; in the assay on SK-MEL-5 melanoma, 78%; with UACC-62 melanoma it was 45.2%; in the assay with LOX IMVI melanoma it was -72.1% (active). The growth in the assay with SK-MEL-28 melanoma was 59%; in the assay on SK-MEL-2 melanoma, 110%.
